Source: the supplement of paper PMC6555819

Legend:
Assay in all cases: PBM binding z-score (relative to random genomic background probes); higher = stronger binding; sequences stand for … in GC…GCGATTGACAGCGTAGAATGAAGG
[1] = test system: FXR:RXRa (NR concentration 270 nM, RXRa partner concentration 90 nM)
Procedure, shortened: (§1)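 Binding z-scores take random background probes as their reference. They come from custom Agilent 4×180K protein-binding microarrays incubated 1 h with ligand-free nuclear receptor dimers, with antibodies against each partner (one per run) detecting binding. Scanned fluorescence was regression-normalized.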

[2] = test system: LXRa:RXRa (NR concentration 270 nM, RXRa partner concentration 90 nM)
Procedure, shortened: as §1

[3] = test system: LXRa homodimer (NR concentration 270 nM)
Procedure, shortened: as §1

[4] = test system: LXRb:RXRa (NR concentration 270 nM, RXRa partner concentration 90 nM)
Procedure, shortened: as §1

[5] = test system: LXRb homodimer (NR concentration 270 nM)
Procedure, shortened: as §1

[6] = test system: PPARa:RXRa (NR concentration 270 nM, RXRa partner concentration 90 nM)
Procedure, shortened: as §1

[7] = test system: PPARg:RXRa (NR concentration 180 nM, RXRa partner concentration 90 nM)
Procedure, shortened: as §1

[8] = test system: PPARg:RXRa 270nM:90nM, anti-RXR (NR concentration 270 nM, RXRa partner concentration 90 nM)
Procedure, shortened: as §1

[9] = test system: PPARg:RXRa 30nM:10nM, anti-RXR (NR concentration 30 nM, RXRa partner concentration 10 nM)
Procedure, shortened: as §1

[10] = test system: PPARg:RXRa 90nM:30nM, anti-RXR (NR concentration 90 nM, RXRa partner concentration 30 nM)
Procedure, shortened: as §1

Row | Sequence | PBM binding z-score [1] | PBM binding z-score [2] | PBM binding z-score [3] | PBM binding z-score [4] | PBM binding z-score [5] | PBM binding z-score [6] | PBM binding z-score [7] | PBM binding z-score [8] | PBM binding z-score [9] | PBM binding z-score [10]
1 | CCTCGGAGGACAACAGGAGGTCAGAGCCGCCAGA | 0.835 | 2.03 | 1.67 | 1.17 | -0.539 | 1.92 | 0.457 | 0.136 | -0.412 | -0.258
2 | ACTTACGGGTCAACCAGGTTATAGCACGCGTATA | 7.15 | 5.03 | 0.836 | 4.26 | 0.9 | 5.69 | 6 | 5.69 | 3.07 | 4.26
3 | CCTGCTAGGTCATGGCCAGCTAATCTACAGTATG | 3.55 | 2.55 | 0.0955 | 1.76 | -0.401 | 3.99 | 2.7 | 3 | 0.634 | 2.16
4 | TCATTTAGGTAAACAGGTGAAAGTCCGTAAGTTA | 1.47 | 1.13 | 0.719 | 1.04 | 0.705 | 2.37 | 2.24 | 3.73 | 4.42 | 3.99
5 | CCTGGTTGGTCAGGAGGTCACACACCGGATATGA | 3.43 | 3.17 | 1.62 | 3.13 | 0.647 | 3.89 | 2.6 | 3.31 | 0.453 | 1.96
6 | TGTCAAAGTTCAAAGGTAACGTTAGTATCCACAC | 7.28 | 6.46 | 4.63 | 4.65 | 1.95 | 5.88 | 8.96 | 7.52 | 5.52 | 7.18
7 | TCGAGTAGGTGACCAATGGGGCATTCAGCTTTCT | -0.0525 | -0.335 | -0.709 | -0.15 | -1.02 | 0.875 | 0.524 | 1.12 | 1.01 | 0.794
8 | ACTAGCAGGCCAAGTTTGGGTCACTCTAACAAAG | 0.184 | -0.0297 | -0.399 | 0.217 | -0.928 | 1.03 | -0.172 | 0.0985 | -0.547 | -0.605
9 | CAAACTAGGTCAAGCGGTCAAAGTCCGCTTCCCG | 5.13 | 4.54 | 4.1 | 2.97 | 0.774 | 5.57 | 8.35 | 7.55 | 5.13 | 7.38
10 | TCATATAGGTAATACAGGTGAAAGTAGGCATCTA | 0.885 | 1.45 | 0.55 | 1.22 | 0.295 | 2.15 | 2.26 | 2.62 | 3.8 | 3.24
11 | ATCTCAAGGTAACCAAGTTCAGTGAATGCCGAAC | 0.76 | 1.12 | 0.681 | 0.656 | 0.916 | 0.956 | 0.372 | 0.412 | 0.204 | 0.378
12 | TCGAGTAGGTTACCAATGGGGCATTTAGCTTTCT | 0.00953 | 1.35 | -0.662 | 1.09 | -0.721 | 1.22 | 0.144 | 1.33 | 1.33 | 1.2
13 | ATATGTAGGTTAAGGGTGATTCAGGTTGGTTCGC | 0.984 | 1.63 | 0.808 | 1.73 | 0.807 | 4.98 | 9.36 | 8.2 | 8.53 | 9.45
14 | ATATGTAGGTTAGCTTGGGTCATTCAGACTAGGC | 2.44 | 5.2 | 0.866 | 2.43 | 0.362 | 3.42 | 3.84 | 3.34 | 1.32 | 2.41
15 | TCGAGTAGTTTAGTCGGGGCATTCAGCCAACATA | -0.125 | -0.295 | -0.441 | 0.256 | -0.38 | 0.346 | -0.694 | 0.0847 | 0.837 | 0.633
16 | CCAGACTGGTGAGAAGGTAACTCAGCCTCGATTA | -0.309 | -0.491 | -0.22 | -0.472 | -0.739 | -0.19 | 0.0437 | -0.117 | -0.431 | -0.102
17 | TCTATTAGTTGAAGGGCAACCGTCGAGTCCGTTT | 0.742 | 0.933 | 0.368 | 0.792 | 0.191 | 0.493 | -0.355 | 2.08 | 3.65 | 2.84
18 | ACTAGCAGGCCAAGTTTGGGTCACGCAAACAAAG | 1.01 | 0.518 | -0.2 | 1.33 | -0.873 | 2.27 | 0.556 | 1.04 | -0.0172 | 0.546
19 | CCTCGGAGGACAGAAGGTCACAGCTGTCCGCTTT | 2.65 | 3.33 | 0.899 | 2.27 | -0.713 | 3.54 | 0.989 | 2.62 | -0.00709 | 1.83
20 | TCTTGTAGATCAAAGGTTAGGAAAGCCGAAGCCT | 1.26 | 1.45 | -0.217 | 1.24 | -0.196 | 4.06 | 7.63 | 7.57 | 7.89 | 9.05
21 | GATACAGGGTCAGCTAGAGGCCAAAGTATGGAAA | 5.01 | 3.57 | 0.0556 | 3.09 | -0.391 | 4.59 | 3.94 | 3.58 | 1.03 | 2.36
22 | TATATTAGTTGAAGGGCAACCGACGAGTCCGTTT | 0.481 | 0.797 | 0.861 | 0.474 | 1.01 | 0.509 | 0.844 | 1.23 | 0.993 | 1.22
23 | TCTCGGAGGATACGAAGGTCAGAGCTTTCCAGAG | 0.399 | 0.672 | -0.0784 | 0.653 | -1.33 | 1.55 | 0.177 | 1.23 | 1.89 | 1.51
24 | ATCGAAAGGTCGACGAGGCGAGTATACACCGTTT | 3.59 | 3.38 | 0.0627 | 2.5 | 0.404 | 4.27 | 2.48 | 2.74 | 0.711 | 1.71
